Compounds with a hit are over-represented: about 5.8% of the library has one in this group of screens.
RORgamma inh – qHTS for inhibitors of ROR gamma transcriptional activity. Nuclear receptor ROR-gamma (Mus musculus), P51450. Drosophila S2 Gal4-RORgamma UAS-luciferase reporter, 20 h. Potency, µM (highest dose often 53.6 µM), without a hit: at the highest dose activity change, negative = inhibition, actives largely listed as inhibitors. actives 5.4% (n = 310,000); also: potency is read from the fitted curve at half-maximal effect; % is scaled to controls: 0 for no effect and ±100 for the full control effect; nearly all actives have a fitted effect of over 60% in size
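Stable Schneider cell line, Gal4 DNA-binding domain fused to ROR gamma, UAS-luciferase. Cmpd 1 hr RT → CuSO4 700 uM final → 20 hr RT → luciferase reagent 10 min → luminescence.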
VP16 counter – VP16 counterscreen qHTS for inhibitors of ROR gamma transcriptional activity. actives 3.5% (n = 310,000). AID 2546, 2010. Drosophila S2 Gal4-VP16 UAS-luciferase, luminescence, 20 h. Potency, µM (top dose mostly 53.6 µM), without a hit: at the highest dose activity, negative = inhibition, actives largely listed as inhibitors;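 also: Gal4-VP16 expression switched on by copper sulfate through the metallothionein promoter; potency is read from the fitted curve at half-maximal effect; % is scaled to controls: 0 for no effect and ±100 for the full control effect; nearly all actives have a fitted effect of over 50% in size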
uPA surface inh – qHTS for Inhibitors of Cell Surface uPA Generation. cell surface uPA generation assay, qHTS. Potency, µM (series often up to 38.3 µM), for inactives: at the top dose activity change, negative = inhibition, hits mostly inhibitors. actives 0.31% (n = 330,000); active = well fitted inhibition curve with a large enough effect; inconclusive = small, poorly fitted or top-dose-only effect; inactive = no such curve, though single readings can be large or run the other way; tested in mouse RAW 264.7 cells; also: potency is read from the fitted curve at half-maximal effect; % is scaled to controls: 0 for no effect and ±100 for the full control effect; nearly all actives have a fitted effect of over 55% in size
TRPV1 PAM – HTS Assay for Compounds that Act as Potentiators of the Vanilloid Receptor 1; Transient receptor potential cation channel subfamily V member 1 (Homo sapiens), Q8NER1; TRPV1-expressing cells, Fluo-8 calcium influx, capsaicin EC20 potentiation; potentiation, % at 8.33 µM; actives 0.02% (n = 320,000); AID 540277, 2011; in the data active = potentiation above about 80%; inconclusive = between about 30% and that limit; also: 0% is about no effect
Target sequence (Q8NER1 whole entry, looked up): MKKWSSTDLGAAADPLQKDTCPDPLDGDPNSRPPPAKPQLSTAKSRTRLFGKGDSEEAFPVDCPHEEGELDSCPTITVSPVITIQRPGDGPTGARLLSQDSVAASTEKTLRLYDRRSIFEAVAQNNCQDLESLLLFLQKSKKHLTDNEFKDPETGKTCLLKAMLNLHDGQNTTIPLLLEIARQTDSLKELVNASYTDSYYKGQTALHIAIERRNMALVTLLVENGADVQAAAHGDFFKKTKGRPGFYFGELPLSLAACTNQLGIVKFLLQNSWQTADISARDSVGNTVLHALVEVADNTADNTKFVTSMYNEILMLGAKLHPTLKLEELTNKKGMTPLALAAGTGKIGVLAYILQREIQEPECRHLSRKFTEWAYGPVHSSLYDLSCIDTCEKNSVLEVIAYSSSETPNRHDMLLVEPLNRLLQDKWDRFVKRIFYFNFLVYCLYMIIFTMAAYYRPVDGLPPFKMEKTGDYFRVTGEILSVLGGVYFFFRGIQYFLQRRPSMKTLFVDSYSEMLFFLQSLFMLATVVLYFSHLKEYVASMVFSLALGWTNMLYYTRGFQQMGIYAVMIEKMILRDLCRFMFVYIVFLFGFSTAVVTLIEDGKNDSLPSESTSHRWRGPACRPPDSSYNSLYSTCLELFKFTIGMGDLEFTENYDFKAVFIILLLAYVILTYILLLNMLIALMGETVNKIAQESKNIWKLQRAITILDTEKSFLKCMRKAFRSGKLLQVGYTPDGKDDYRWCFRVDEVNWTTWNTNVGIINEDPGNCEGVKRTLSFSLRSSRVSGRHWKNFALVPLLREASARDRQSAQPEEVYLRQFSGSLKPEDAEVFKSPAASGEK
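Fluo-8 calcium influx in TRPV1-expressing cells, kinetic read (ex 480/em 520 nm). Compound added and read 3 min for agonist activity, followed by capsaicin at EC20 final and 2 min further read for enhancement.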
TRPV1 ag – HTS Assay for Compounds that Act as Agonists of the Vanilloid Receptor 1 | actives 0.19% (n = 320,000) | activation, % at 8.33 µM | TRPV1-expressing cells, Fluo-8 calcium influx, agonist mode | Transient receptor potential cation channel subfamily V member 1 (Homo sapiens), Q8NER1 | AID 540275, 2011; in the data active = activation above about 80%; inconclusive = between about 30% and that limit; also: 0% is about no effect
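Fluo-8 calcium influx in TRPV1-expressing cells, kinetic read (ex 480/em 520 nm). Compound added and read 3 min for agonist activity, followed by capsaicin at EC20 final and 2 min further read for enhancement.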
* hit, by the source's call; ? = inconclusive; nt = no result shown; ! = a repeat was not active; [ ] = remark or other dose. Unless noted, calls follow the shape of the dose curve; as a rule, active = well fitted curve in the direction sought with a large enough effect; inconclusive = small, poorly fitted or top-dose-only effect, or another doubt; inactive = no such curve, though single readings can be large; an effect the other way counts as inactive or inconclusive.

SMILES | RORgamma inh | VP16 counter | uPA surface inh | TRPV1 PAM | TRPV1 ag
CCOc1ccc2nc(N/C(N)=N/C(=S)Nc3ccc(C)c(C)c3)nc(C)c2c1 | 1.8µM* | ? | -1% | 6 | 3
Cc1cc(C)cc(NC(=S)NC(=O)Cc2ccccc2)c1 | nt | nt | 0% | nt | nt
CC(C)c1ccc(NC(=S)N2CCN(S(=O)(=O)c3ccccc3)CC2)cc1 | 11µM* | ? | -3% | 7 | ?
COc1cc(OC)c(C(=O)/C=C/c2ccccc2)c(O)c1O | ? | 10µM* | ? | -17 | 6
COc1ccccc1N1C(=O)CC(Sc2nccc(C)n2)C1=O (configuration not stated) | 11µM* | ? | 2% | 2 | -2
COc1ccc(OCC(=O)N/N=C(\C)CC(=O)Nc2ccc(OC)cc2[N+](=O)[O-])cc1 | ? | -13% | -22% | -3 | 0
Cc1ccc[n+](CC(=O)Nc2c(Cl)cc(Cl)cc2Cl)c1 | 13µM* | 2% | -1% | 6 | 3
CCCc1cc(N2CCN(C(=O)c3ccco3)CC2)n2c(nc3ccccc32)c1C#N | 4.5µM* | 4% | -4% | -26 | 16
Cc1c(NC(=O)c2ccc(C(C)(C)C)cc2)cccc1[N+](=O)[O-] | ? | ? | -2% | -3 | ?
Cc1cccc(NC(=S)NC(C)C(c2ccccc2)N2CCN(C)CC2)c1C (configuration not stated) | 11µM* | -8% | -8% | 14 | 7
C/C=C1/C2C=C(C)CC1(N)c1ccc(=O)[nH]c1C2 (configuration not stated) | 5% | -3% | nt | nt | nt
COc1cccc(CS(=O)(=O)c2nnnn2CC(C)C)c1 | -17% | 0% | nt | nt | nt
NCCc1nnc(SCc2ccc(F)cc2)o1 | -18% | -11% | 0% | -3 | -1
C=CCCCCCCCCCCCc1ccco1 | -17% | ? | nt | nt | nt
CCCCN(C)S(=O)(=O)c1ccc(C(=O)Nc2nnc(-c3cccs3)o2)cc1 | 0.32µM* | 0.89µM* | nt | 8 | 0
C[C@@H]1C(=O)O[C@H]2C[C@@]34[C@H]5C[C@@H](C(C)(C)C)[C@]36[C@H](OC(=O)[C@H]6O)O[C@]4(C(=O)O5)[C@]21O | -1% | 8% | nt | nt | nt
CN1CCCN(C(c2ccccc2)c2ccc(Cl)cc2)CC1 (configuration not stated) | 10µM*! | -10% | ? | 6 | 3
Cc1ccc(/C=C/C(=O)c2c(C)nc3ccccn23)cc1 | 14µM* | ? | -9% | -1 | 24
CC(=O)N(Cc1ccc(F)cc1)C1=C(NCc2ccccc2)C(=O)c2ccccc2C1=O | 13µM* | ? | -12% | -2 | 7
C/C(=N/NC(=O)C(=O)N/N=C(/C)c1ccccc1)c1ccccc1 | 9% | -6% | nt | 3 | -2
Cc1ccc(NC(=O)CC(C(=O)O)c2ccccc2)cc1 (configuration not stated) | -12% | -1% | 0% | 13 | -2
Cc1ccnc(NS(=O)(=O)c2ccc(NC(=O)c3ccc(S(=O)(=O)N4CC(C)OC(C)C4)cc3)cc2)n1 (configuration not stated) | 10% | 4% | 4% | 3 | 3
CCOC(=O)c1c(NC(=O)C(=O)N/N=C/c2ccccc2O)sc2c1CCCCC2 | 1µM* | 1.3µM* | 11% | 9 | 2
CON(C)C(=O)c1nnc2c(n1)[nH]c1ccccc12 | 1%[10 µM] | -6%[10 µM] | nt | nt | nt
O=C(NC1CCCCCC1)c1ccc(=O)n(Cc2ccccc2)n1 | ? | -10%[10 µM] | 7% | 0 | 18
SMILES | RORgamma inh | VP16 counter | uPA surface inh | TRPV1 PAM | TRPV1 ag
COc1ccccc1CNc1nc(-c2cccc(C#N)c2)nc2ccccc12 | 16% | -1% | nt | nt | nt
Cc1ccnc(Sc2ccc([N+](=O)[O-])cc2[N+](=O)[O-])n1 | 13µM* | ? | -15% | 1 | 0
CCn1c(SCC(=O)N/N=C/c2ccc(OC)c(OC)c2)nc2ccccc21 | 21% | 0%[0.365 µM] | nt | -1 | 13
COc1cc([N+](=O)[O-])cc(/C=N/NC(=O)C(O)(c2ccccc2)c2ccccc2)c1O | 0.35µM* | 0.89µM* | 1% | 6 | -3
COc1ccc(C/C(C)=N/NC(=S)Nc2ccc(C)c(C)c2)cc1 | ? | 10µM* | 4% | 11 | 1
CCc1oc2ccccc2c1C(=O)c1cc(I)c(O)c(I)c1 | 3%[10 µM] | -9% | nt | nt | nt
CC(C)Cn1nc(C(=O)Nc2nnc(C3CC3)s2)c2ccccc2c1=O | nt | nt | -7% | -4 | 14
O=C1CCCC=C1[C@H](CCc1ccccc1)OC(=O)c1ccc(Br)cc1 | 19%[10 µM] | 18%[10 µM] | nt | nt | nt
S=C(NCCc1ccccc1)NCC(c1ccco1)N1CCCCC1 (configuration not stated) | 10µM* | ? | -4% | -10 | 12
C/C(=N/Nc1nc(C)cc(C)n1)c1ccc(Br)cc1 | 7.9µM* | 7.9µM* | 1% | -12 | 3
O=C(CNC(=S)NC(=O)c1ccc(Br)o1)c1ccccc1 | 13µM* | ? | -4% | 7 | 7
Nc1ncc(-c2ccccc2)n1CC1CCCO1 (configuration not stated) | 13µM* | ? | -8% | ? | 8
COC(=O)CCCC(=O)Nc1c(F)c(F)c(F)c(F)c1F | -7% | 3% | -3% | 5 | 3
CCc1ccc(NC(=O)CN2C(=O)C(=O)N(Cc3ccccc3)C2=O)cc1 | 44% | 2% | nt | -3 | 1
CCCCOc1ccc(Br)cc1CSC(=N)N | ? | 10µM* | -8% | -56 | 0
Fc1cc(Br)ccc1NC(=S)Nc1ccccc1 | ? | ? | -2% | 19 | -2
O=C(O)CC(CN1C(=O)c2ccccc2C1=O)c1ccccc1 (configuration not stated) | nt | nt | 1% | nt | nt
COc1ccccc1NC(=O)/C(C#N)=C/c1ccncc1 | ? | 2.5µM* | -1% | 1 | 0
COc1ccc2c(c1OC)C(=O)N1N=C(c3ccc(Cl)cc3)CC21 (configuration not stated) | ? | 4% | -7% | -30 | ?
CCCn1c(C)cs/c1=N\C(=S)Nc1ccccc1 | 4µM* | 5.6µM* | 4% | -15 | -1
C[C@@H](C(=O)O)c1ccc(N2Cc3ccccc3C2=O)cc1 | 1.1µM* | 2µM* | nt | nt | nt
Cc1ccc(S(=O)(=O)N2CCN(C(=O)COC(=O)CNC(=O)c3ccc(Cl)cc3Cl)CC2)c(C)c1 | nt | nt | 12% | nt | nt
COc1cc(/C(C)=N/NC(=S)NC(C)C)cc(OC)c1OC | 3.2µM* | 5µM* | -8% | 2 | 0
O=C(NCc1cnn(-c2ccc(F)cc2)c1)C1CCC(=O)N(C2CC2)C1 (configuration not stated) | -7% | -14% | 4% | 8 | -3
CCOC(=O)N1CCN(S(=O)(=O)c2ccc(C(=O)NNc3nc4ccc(Cl)cc4s3)cc2)CC1 | 7.1µM* | ? | ? | -17 | 15
Cc1cc(C)c2c(=O)n(CC(=O)NCCCN3CCN(c4ccccc4F)CC3)sc2n1 | 3.5µM* | 5µM* | ? | -17 | 1
COc1ccc(C)cc1Nc1n[n+](-c2ccccc2)c(-c2cc(OC)c(OC)cc2Br)s1 | 10µM* | ? | -25% | 4 | 3

Screening results from PubChem BioAssay.
